TRPV1 PAM: HTS Assay for Compounds that Act as Potentiators of the Vanilloid Receptor 1; TRPV1-expressing cells, Fluo-8 calcium influx, capsaicin EC20 potentiation; 320,000 tested, 0.02% active; potentiation, % at 8.33 µM; in the data active = potentiation above about 80%; inconclusive = between about 30% and that limit
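Fluo-8 calcium influx in TRPV1-expressing cells, kinetic read (ex 480/em 520 nm). Compound added and read 3 min for agonist activity, followed by capsaicin at EC20 final and 2 min further read for enhancement.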
KCNH2 3.1 inh: qHTS for Inhibitors of KCHN2 3.1: Mutant qHTS | Potassium voltage-gated channel subfamily H member 2, brain isoform KCNH2 3.1 (human) | U2OS KCNH2 3.1, thallium flux FluxOr; hits give low values | activity change, % (tested at about 1.8 µM) | 340,000 tested, 0.95% active | AID 720553, 2013;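 active = maximum activity change below -70%; inconclusive = maximum activity change from -70% to -50%; inactive = maximum activity change above -50%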;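 also: thallium influx rate constant from kinetic fluorescence after stimulation buffer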
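Normalized rate constant (relative to positive and negative DMSO controls) derived from a 2 min kinetic fluorescence read after stimulation; U2OS cells expressing the 3.1 isoform via virus at 1.77 x 10^8 /mL.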
hERG WT inh: qHTS for Inhibitors of KCHN2 3.1: Wildtype qHTS; Voltage-gated inwardly rectifying potassium channel KCNH2 (Homo sapiens), Q12809; U2OS, BacMam KCNH2, thallium flux FluxOr; hits give low values; activity change, % at 1.84 µM; 340,000 tested, 0.37% active;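 active = maximum activity change below -70%; inconclusive = maximum activity change between -70% and -50%; inactive = maximum activity change above -50%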
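U2OS cells transduced with wild-type KCNH2 virus are loaded with FluxOr dye for 45 min, and thallium flux is measured in kinetic reads before and after stimulation buffer. Rate constants are normalized to DMSO controls.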
TRPV1 agonist: HTS Assay for Compounds that Act as Agonists of the Vanilloid Receptor 1; Transient receptor potential cation channel subfamily V member 1 (Homo sapiens), Q8NER1; TRPV1-expressing cells, Fluo-8 calcium influx, agonist mode; activation, % at 8.33 µM; 320,000 tested, 0.19% active; AID 540275, 2011; in the data active = activation above about 80%; inconclusive = between about 30% and that limit
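TRPV1-expressing cells were cultured overnight at 35.5C and loaded with Fluo-8 calcium dye for 40 to 90 min at room temperature. After a 10 s baseline, compound was added and calcium influx was read kinetically for 3 min (ex 480/em 520 nm).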
MBNL1-CUG inh: qHTS Assay for Inhibitors of MBNL1-poly(CUG) RNA binding. Muscleblind-like protein 1 (Homo sapiens), Q9NR56. TR-FRET MBNL1-His/biotin-(CUG)12 binding, 665/545 ratio. Potency, µM (top dose mostly 57.5 µM), actives largely listed as inhibitors. 280,000 tested, 0.036% active. AID 2675, 2010; active = well fitted inhibition curve with a large enough effect in the signal ratio, with a control signal flat, not every such curve was filed as active; inconclusive = small, poorly fitted or top-dose-only effect, or effect the other way, or a change in a side signal; inactive = no such curve, though single readings can be large or run the other way; the % refers to the signal ratio
Target sequence (Q9NR56 whole entry, looked up): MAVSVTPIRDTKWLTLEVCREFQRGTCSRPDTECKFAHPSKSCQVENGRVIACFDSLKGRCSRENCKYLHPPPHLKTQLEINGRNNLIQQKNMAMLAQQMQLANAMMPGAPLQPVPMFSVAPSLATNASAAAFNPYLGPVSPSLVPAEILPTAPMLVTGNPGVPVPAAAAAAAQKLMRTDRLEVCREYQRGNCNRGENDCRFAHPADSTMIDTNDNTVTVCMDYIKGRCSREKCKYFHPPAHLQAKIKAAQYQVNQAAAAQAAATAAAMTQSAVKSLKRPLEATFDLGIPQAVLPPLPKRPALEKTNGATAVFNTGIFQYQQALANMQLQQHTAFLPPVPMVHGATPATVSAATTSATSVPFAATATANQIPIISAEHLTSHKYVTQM
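His-tagged MBNL1 binding to biotinylated (CUG)12 RNA was measured by TR-FRET using terbium anti-His antibody (0.055 ng/ul final) and streptavidin-XL665 (5 nM final). Compounds were titrated 92 nM to 58 uM; 60 min at room temperature.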
Numbers stand for hits; - = inactive; ? = inconclusive; . = not tested or not shown. An excerpt weighted towards active compounds, which were near 1.3% of everything screened.

SMILES	TRPV1 PAM	KCNH2 3.1 inh	hERG WT inh	TRPV1 agonist	MBNL1-CUG inh
COc1ccc(N2CCN(Cc3nc(N)nc(Nc4ccc(C)c(Cl)c4)n3)CC2)cc1	-	-73	-	-	-
COc1ccc2nc(NC(=O)CS(=O)(=O)c3ccc(C)cc3)sc2c1	-	-	-	-	-
Cc1ccc2c(CC(=O)Nc3nc(C)cs3)coc2c1	-	-	-	-	-
CCN1C(=NCC(C)C)N[C@@H](c2ccccc2)[C@H](C(=O)OC)[C@H]1C	-	.	.	-	-
COc1ccccc1CNC(=O)CCNS(=O)(=O)/C=C/c1ccc(C)cc1	.	-	-	.	.
O=C(O)CCCC(=O)N1N=C(c2ccccc2)CC1c1ccc2c(c1)OCO2 (configuration not stated)	-	-	-	-	-
Cc1ccc(C(=O)NCCc2cc3ccc(C)c(C)c3[nH]c2=O)cc1[N+](=O)[O-]	-	-	-	-	-
O=C(Cc1ccc(F)cc1)N1CCN(c2ccc([N+](=O)[O-])cc2)CC1	-	-	-	?	?
O=C(C[n+]1ccc2ccccc2c1)Nc1cc(C(F)(F)F)ccc1Cl	-	-82.0	-	-	?
O=C(COC(=O)c1ccccc1C(=O)c1ccccc1)NCCc1ccccc1	-	-	-	-	-
N#Cc1c(-c2ccccc2)nc(SCC(=O)N(c2ccccc2)c2ccccc2)[nH]c1=O	-	-	-	-	?
CCOC(=O)C1=C(C)N=C2SC(C)C(=O)N2C1c1ccccc1 (configuration not stated)	-	-94	-	-	-
O=C(Nc1ccc(F)cc1F)c1ccco1	-	-77	-	-	-
O=c1ccc2ccc(OCCOc3cccc(Cl)c3)cc2o1	-	-	-	-	-
COc1cccc(C2c3[nH]c4ccccc4c3C[C@H]3C(=O)N(CCCOC(C)C)CC(=O)N23)c1 (some centres not stated)	-	-156	-	-	-
Nc1nc2ccccc2n1CCOc1ccccc1Cl	-	-	-	-	-
CCCNC(=O)c1csc2c1CCCCC2	-	-78	-	-	-
Cc1ccc(C)c(NC(=O)C2CCCN2/C=C/C(=O)C(F)(F)F)c1 (configuration not stated)	-	-119	-	-	-
O=S(=O)(c1ccc(F)cc1)N1CCN(CC(O)COc2ccccc2F)CC1 (configuration not stated)	-	-	-	-	-
CCCN1CCC(=O)N([C@H](CSc2ccccc2)c2ccccc2)CC1	-	-94.4	-	-	-
O=C(COC(=O)c1ccccc1C(=O)c1ccc(Cl)cc1)NCCc1ccccc1	-	-72	-	-	-
O=C1NCN(c2ccccc2)C12CCN(CCCC(c1ccc(F)cc1)c1ccc(F)cc1)CC2	-	-	-193.6	-	-
CC(C)(C)n1nnnc1C(c1cccs1)N1CCCC2(CCCCC2)C1 (configuration not stated)	-	-	-	-	?
CC(C)N(c1ccccc1)c1ccc(NC(=O)COC(=O)CCN2C(=O)c3cccc([N+](=O)[O-])c3C2=O)cc1	-	-	-	-	-
c1ccc(COc2ncnc3c2ncn3CCCN2CCN(Cc3cccc4ccccc34)CC2)cc1	.	?	-	.	.
SMILES	TRPV1 PAM	KCNH2 3.1 inh	hERG WT inh	TRPV1 agonist	MBNL1-CUG inh
CC(C)CN(CC(C)C)C1=N/C(=C\c2ccco2)C(=O)N1c1ccccc1	-	-	-	-	-
COc1cccc(CN2CCN(C3CCN(c4cccc(C)c4C)CC3)CC2CCO)c1 (configuration not stated)	-	-72	-	-	-
ONC(=Nc1ccc(Cl)cc1)c1ccccc1	-	-	-	-	-
CN1CCN(c2ccccc2NC(=O)c2ccc(N3CCCC3)c([N+](=O)[O-])c2)CC1	-	-	-	-	?
O=C(CC1Sc2ccccc2NC1=O)NCc1ccc(Cl)cc1 (configuration not stated)	-	-	-	-	.
O=C(Nc1ccc(S(=O)(=O)N2CCCC2)cc1)C1CCN(S(=O)(=O)c2ccc(F)cc2)CC1	-	-105.5	-	?	.
O=C(c1ccco1)N(CCCN1CCOCC1)c1nc(-c2ccc(Cl)cc2)cs1	-	-	-	-	-
CCc1cc(SC#N)cc(C)c1NC(=O)CCl	-	-	-	-	-
CCN1C(=NCCc2ccc([N+](=O)[O-])cc2)N[C@@H](c2ccccc2)[C@H](C(=O)OC)[C@H]1C	-	-93.2	-	-	-
CC(=O)c1ccc(N2CCN(C(=O)c3nn(Cc4ccccc4)c(=O)c4ccccc34)CC2)cc1	-	-86	?	-	-
O=C(/C=C/c1ccco1)Nc1cccc(S(=O)(=O)N2CCOCC2)c1	-	-	-107	-	?
CC(CCc1ccccc1)NC(=O)CCNS(=O)(=O)c1ccccc1 (configuration not stated)	?	-	-	-	.
Cc1cc(=O)[nH]c2cc(Cl)ccc12	-	-	-	-	-
O=C(COC(=O)Cc1ccc(Cl)cc1)NCc1cccs1	.	-	-	.	.
CC(=O)Nc1ccc(SC[C@H](Cc2ccccc2)N2CC[C@@H](C(C)(C)C)CCC2=O)cc1	-	-96.8	-	?	.
CCOc1ccccc1C(=O)NC(C(=O)NCCc1ccccn1)C(C)C (configuration not stated)	.	-	-	.	.
Nc1nc2ccccc2n1CCOc1ccc(Br)cc1	-	-91	-	-	-
Nc1cccc2c1C(=O)N(CC(=O)NC13CC4CC(CC(C4)C1)C3)C2=O	-	-	-105	-	-
O=c1nc(Oc2ccccc2)nc2ncccn12	.	-	-	.	.
COc1cc2c(c(OC)c1OC)-c1c(cc(OC)c(OC)c1OC)C[C@H](C)[C@H](C)C2	-	-174	-74	?	-
Cc1cc(Cn2nc(C(=O)NCc3cccc(C(F)(F)F)c3)cc2-c2ccccc2)on1	-	-83	-	-	.
COc1ccc(NC(=O)/C=C/c2ccccc2)c([N+](=O)[O-])c1	-	-	-	-	-
CCc1ccc(NC(=O)[C@H](NC(=O)[C@@H]2Cc3ccccc3CN2)c2ccccc2)cc1	?	-	-88.2	-	-
O=C(O)/C=C/C(=O)Nc1ccc(-c2ccccc2)cc1	-	-	-	-	-

Compound activity deposited in PubChem BioAssay by National Center for Advancing Translational Sciences (NCATS).
